What all share (settings): mRNA level, 48 h; actives raise or lower the signal
Read-out in experiment [1]: Signal transducer and activator of transcription 3 (Homo sapiens) (UniProt P40763)
In words: LTEA_HepaRG_STAT3: Life Technologies and Expression Analysis (LTEA) Assay for Signal transducer and activator of transcription (STAT3) using HepaRG (AID 2283529). In a few lines:
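STAT3 transcript quantified by qRT-PCR against three housekeeping genes (ACTB, GAPDH, POLR2A), fitted both directions relative to DMSO. HepaRG cultures exposed 48 h to eight half-log concentrations, top 100 uM, 0.5% DMSO, serum-free induction medium.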

Read-out in experiment [2]: solute carrier (SLCO1B1), SLCO1B1 (gene 10599)
The experiment can be described thus: LTEA_HepaRG_SLCO1B1: Life Technologies and Expression Analysis (LTEA) Assay for solute carrier (SLCO1B1) using HepaRG (AID 2283530). The method, boiled down: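 Differentiated human HepaRG cells were exposed for 48 h in serum-free induction medium to eight half-log concentrations, top 100 uM, in 0.5% DMSO. SLCO1B1 mRNA was measured by qRT-PCR, normalized to ACTB, GAPDH and POLR2A, and fitted bidirectionally against DMSO.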

Read-out in experiment [3]: sulfotransferase 2A1 (SULT2A1), SULT2A1 (gene 6822)
In words: LTEA_HepaRG_SULT2A1: Life Technologies and Expression Analysis (LTEA) Assay for sulfotransferase 2A1 (SULT2A1) using HepaRG (AID 2283531). In a few lines: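 HepaRG human liver cells, 48 h exposure in serum-free induction medium to 8 half-log concentrations topping at 100 µM (0.5% DMSO), duplicate wells. SULT2A1 mRNA measured by TaqMan qRT-PCR, normalized to ACTB/GAPDH/POLR2A; bidirectional fit against DMSO.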

Read-out in experiment [4]: Transforming Growth Factor (TGFA), TGFA (gene 7039)
The experiment can be described thus: LTEA_HepaRG_TGFA: Life Technologies and Expression Analysis (LTEA) Assay for Transforming Growth Factor (TGFA) using HepaRG (AID 2283532). The method, boiled down:
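TGFA transcript quantified by qRT-PCR (Fluidigm arrays) against three housekeeping genes, after 48 hours chemical treatment of HepaRG cells. Top concentration 100 uM with half-log dilutions, 8 points, duplicates, 0.5% DMSO.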

Read-out in experiment [5]: Transforming Growth Factor (TGFB1), TGFB1 (gene 7040)
In words: LTEA_HepaRG_TGFB1: Life Technologies and Expression Analysis (LTEA) Assay for Transforming Growth Factor (TGFB1) Transporter using HepaRG (AID 2283533). The method, boiled down:
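Differentiated HepaRG cells exposed 48 hr in serum-free induction medium to eight half-log concentrations up to 100 uM (0.5% DMSO), duplicate; TGFB1 mRNA by TaqMan qRT-PCR normalised to ACTB, GAPDH, POLR2A; bidirectional fit against DMSO.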

Read-out in experiment [6]: TIMP1, TIMP1 (gene 7076)
In words: LTEA_HepaRG_TIMP1: Life Technologies and Expression Analysis (LTEA) Assay for TIMP1 using HepaRG (AID 2283534).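 Further: TaqMan qRT-PCR signal normalized to ACTB GAPDH and POLR2A housekeeping genes.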 The method, boiled down: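 Differentiated HepaRG cells exposed 48 h in serum-free induction medium, duplicates, eight half-log concentrations from 100 uM in 0.5% DMSO. TIMP1 mRNA by qRT-PCR normalized to ACTB, GAPDH, POLR2A; bidirectional fitting against DMSO.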

Read-out in experiment [7]: Tumor necrosis factor receptor 1 (TNFRSF1A), TNFRSF1A (gene 7132)
In words: LTEA_HepaRG_TNFRSF1A: Life Technologies and Expression Analysis (LTEA) Assay for Tumor necrosis factor receptor 1 (TNFRSF1A) using HepaRG (AID 2283535). In a few lines: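 Differentiated HepaRG cells in serum-free induction medium, exposed 48 h in duplicate to 8 half-log concentrations up to 100 uM in 0.5% DMSO. TNFRSF1A mRNA by Fluidigm TaqMan qRT-PCR, normalized to ACTB, GAPDH, POLR2A; bidirectional fit.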

Read-out in experiment [8]: Thyroid Hormone Responsive (THRSP), THRSP (gene 7069)
The experiment can be described thus: LTEA_HepaRG_THRSP: Life Technologies and Expression Analysis (LTEA) Assay for Thyroid Hormone Responsive (THRSP) using HepaRG (AID 2283536). The method, boiled down: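 THRSP transcript quantified by Fluidigm qRT-PCR against three housekeeping genes after 48 h chemical exposure of HepaRG cells in serum-free induction medium; eight-point half-log series, top 100 uM, 0.5% DMSO vehicle, duplicate wells.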

Read-out in experiment [9]: Cellular tumor antigen p53 (Homo sapiens) (UniProt P04637)
The experiment can be described thus: LTEA_HepaRG_TP53: Life Technologies and Expression Analysis (LTEA) Assay for Tumor Protein P53 (TP53) using HepaRG (AID 2283537). In a few lines: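 TP53 transcript measured by qRT-PCR, normalized to three housekeeping genes, after 48 h treatment of human HepaRG cultures with chemicals from 100 uM downward in half-log steps (0.5% DMSO vehicle, serum-free induction medium). Up- or down-regulation fitted against DMSO.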

Read-out in experiment [10]: UDP glucuronosyltransferase (UGT1A1), UGT1A1 (gene 54658)
In words: LTEA_HepaRG_UGT1A1: Life Technologies and Expression Analysis (LTEA) Assay for UDP glucuronosyltransferase (UGT1A1) using HepaRG (AID 2283538). In a few lines:
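Cells are plated, cultured 48 h, switched to serum-free induction medium, then dosed 48 h at eight concentrations (max 100 uM, 0.5% DMSO). RNA is isolated and UGT1A1 expression measured by qRT-PCR; changes versus DMSO are fitted in both directions.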

Our source for the outcome and AC50 values is PubChem BioAssay (EPA / NIEHS).

Usually AC50 stands for the concentration at which the activity in the assay is half-maximal.

Calls of active or inactive are those of the source. How the source made its calls: active means hit-call score of the fitted dose curve at least 0.9, where 1 is the maximum; inactive means score below 0.9.

Sequence of Cellular tumor antigen p53 (Homo sapiens) (P04637 whole entry, looked up): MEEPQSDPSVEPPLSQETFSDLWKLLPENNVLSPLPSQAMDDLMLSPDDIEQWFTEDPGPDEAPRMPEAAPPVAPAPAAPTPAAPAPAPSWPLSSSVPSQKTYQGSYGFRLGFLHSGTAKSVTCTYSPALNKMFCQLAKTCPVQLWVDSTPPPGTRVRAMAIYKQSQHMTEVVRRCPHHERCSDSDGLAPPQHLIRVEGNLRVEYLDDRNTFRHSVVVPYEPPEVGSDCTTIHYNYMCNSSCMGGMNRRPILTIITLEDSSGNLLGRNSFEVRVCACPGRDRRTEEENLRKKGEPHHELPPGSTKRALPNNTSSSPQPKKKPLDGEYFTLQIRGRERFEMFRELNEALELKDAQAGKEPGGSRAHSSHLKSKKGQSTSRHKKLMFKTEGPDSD
Sequence of Signal transducer and activator of transcription 3 (Homo sapiens) (P40763 whole entry, looked up): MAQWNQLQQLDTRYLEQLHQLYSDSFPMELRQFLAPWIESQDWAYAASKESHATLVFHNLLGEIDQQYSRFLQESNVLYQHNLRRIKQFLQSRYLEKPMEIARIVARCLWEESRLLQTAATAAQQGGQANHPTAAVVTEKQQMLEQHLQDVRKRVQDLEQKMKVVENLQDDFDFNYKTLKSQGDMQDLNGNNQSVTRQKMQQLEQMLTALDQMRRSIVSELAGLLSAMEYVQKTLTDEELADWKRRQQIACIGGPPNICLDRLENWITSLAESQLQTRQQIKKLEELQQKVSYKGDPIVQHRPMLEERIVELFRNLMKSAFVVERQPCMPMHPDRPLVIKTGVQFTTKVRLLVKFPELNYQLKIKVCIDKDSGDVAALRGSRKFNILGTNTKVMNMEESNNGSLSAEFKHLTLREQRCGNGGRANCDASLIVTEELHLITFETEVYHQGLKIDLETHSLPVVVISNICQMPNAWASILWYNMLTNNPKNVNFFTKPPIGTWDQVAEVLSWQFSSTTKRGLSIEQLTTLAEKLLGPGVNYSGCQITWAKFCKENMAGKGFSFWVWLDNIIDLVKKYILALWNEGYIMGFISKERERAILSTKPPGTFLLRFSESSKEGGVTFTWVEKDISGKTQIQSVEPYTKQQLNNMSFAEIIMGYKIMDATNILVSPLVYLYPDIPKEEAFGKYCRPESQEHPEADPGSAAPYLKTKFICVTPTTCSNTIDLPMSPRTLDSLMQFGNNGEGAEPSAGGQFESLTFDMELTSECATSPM

As to `c1ccc2c(c1)ccc1ccccc12`, the result in experiment [1], in experiment [2], in experiment [3], in experiment [4], in [5] and in experiment [6] was inactive. For the same compound, the compound was classed as inactive in [7], in experiment [8] and in experiment [9]. Also, in experiment [10], the AC50 is 7.77 µM (active).

For `O=C(O)c1ccccc1C(c1ccc(O)cc1)c1ccc(O)cc1`, the compound was classed as inactive in experiment [1], in [2], in [3], in [4], in experiment [5] and in experiment [6]. Further, the compound was called inactive in experiment [7], in [8] and in experiment [10].

`Cc1oc(-c2ccccc2)nc1CCOc1ccc(C[C@H](Nc2ccccc2C(=O)c2ccccc2)C(=O)O)cc1`: the AC50 in experiment [1] was 21.2 µM (active); in experiment [2], 23.4 µM (active); in experiment [3], 23.4 µM (active); in [4], 0.0617 µM (active); in experiment [5] it was 31.3 µM (active); in experiment [7] it was 26.7 µM (active). The figures for the AC50 in [8], in experiment [9] and in experiment [10] were 24 µM (active), 86.1 µM (active) and 23.1 µM (active), respectively. The compound was classed as inactive in [6].

For the compound `CC(=O)CC(C)(C)O`, the call in experiment [1], in [2], in experiment [3], in experiment [4], in experiment [5] and in experiment [6] was inactive. In addition, the call in experiment [7], in experiment [8], in [9] and in [10] was inactive.

On to `CC1=C(/C=C/C(C)=C/C=C/C(C)=C/C(=O)O)C(C)(C)CCC1`, for which the compound was classed as inactive in experiment [1], in experiment [4], in experiment [5], in [6], in experiment [7] and in experiment [8]. For the same compound, in experiment [9], the call was inactive. Also, the results for the AC50 in experiment [2], in experiment [3] and in [10] were 11.5 µM (active), 0.812 µM (active) and 13 µM (active), respectively.

As for `OCCC(F)(F)C(F)(F)C(F)(F)C(F)(F)C(F)(F)C(F)(F)C(F)(F)C(F)(F)F`, the compound was classed as inactive in experiment [1], in experiment [2], in [3], in [4], in experiment [5] and in experiment [6]. In addition, the compound was classed as inactive in [7], in [8], in [9] and in experiment [10].

In the case of `CC[C@H](c1ccc(O)cc1)[C@@H](CC)c1ccc(O)cc1`, the AC50 is 93.8 µM (active) in experiment [1]; 92.8 µM (active) in experiment [2]; 79.7 µM (active) in experiment [3]; 79.5 µM (active) in [5]; 93.4 µM (active) in experiment [7]; 80.1 µM (active) in experiment [9]. In addition, the AC50 in experiment [10] is 83.3 µM (active). Further, the outcome in experiment [4], in experiment [6] and in experiment [8] was inactive.

On to `Cc1cc(CCN2CCN(c3nsc4ccccc34)CC2)cc2c1NC(=O)CC2(C)C`, for which the compound was classed as inactive in [1], in [4], in experiment [6] and in [7]. Besides, the AC50 was 77.5 µM (active) in [2]; 85.8 µM (active) in experiment [3]; 35.4 µM (active) in [5]; 82 µM (active) in experiment [8]; 80.4 µM (active) in [9]; 91.6 µM (active) in experiment [10].

In the case of `CCN(CC)CCNc1ccc(CNC=O)c2sc3ccc(OC)cc3c(=O)c12`, the AC50 in experiment [1] is 83.4 µM (active); in experiment [3], 76 µM (active); in experiment [4], 12.5 µM (active); in [7] it was 43.5 µM (active); in [8], 12.8 µM (active); in experiment [9] it was 16.6 µM (active). Besides, the AC50 in experiment [10] was 44 µM (active). For the same compound, the compound was called inactive in experiment [2], in [5] and in experiment [6].

Regarding `CCC(=C(c1ccc(O)cc1)c1ccc(OCCN(C)C)cc1)c1ccccc1`, the result in [1], in [2], in experiment [4], in experiment [6], in experiment [7] and in experiment [8] was inactive. Further, the compound was classed as inactive in [10]. Besides, the AC50 was 85.5 µM (active) in [3] and 97.5 µM (active) in experiment [5].

With `CC(C)(C)c1cc(C(C)(C)C)c(O)c(C(C)(C)C)c1`, the call in [1], in experiment [2], in experiment [3], in [4], in [5] and in experiment [6] was inactive. Besides, the compound was classed as inactive in [7] and in experiment [9]. The AC50 in experiment [8] was 17.9 µM (active); in experiment [10] it was 13.9 µM (active).
